Test [1] concerns the target human Vitamin D Receptor (VDR), VDR (gene 7421) (UniProt P11473). The test is described as follows: ATG_VDR_TRANS: Attagene TRANS-FACTORIAL HepG2 Assay for human Vitamin D Receptor (VDR) (AID 2283022; active = hit-call score of the fitted dose curve at least 0.9, where 1 is the maximum). In outline: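 HepG2 cells were transiently transfected with GAL4-UAS reporter units and a chimeric VDR-Gal4 construct, then dosed for 24 hours. Reporter mRNA was quantified by RT-PCR, fluorescent labeling, HpaI digestion and capillary electrophoresis; gain of signal analysed vs DMSO.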

Test [2] is described as follows: BSK_3C_SRB: Viability Assessment in the BioMAP Diversity Plus: 3C Assay (AID 2283023).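 Also: fitted both ways against DMSO so a hit may be signal rise or drop.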 Conditions: primary human endothelial cells (HUVEC). In a few lines:
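Human umbilical vein endothelial cells in the 3C system, treated 24 h. Total protein measured by 0.1% sulforhodamine B staining after 10% TCA fixation, read at 560 nm; bidirectional fit versus DMSO.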

Read-out in test [3]: Matrix Metallopeptidase 1 (MMP1), MMP1 (gene 4312)
The test is described as follows: BSK_BE3C_MMP1: BioMAP Diversity Plus: BE3C Assay for Matrix Metallopeptidase 1 (MMP1) Biomarker Activity (AID 2283024). The settings on record: primary human bronchial epithelial cells; actives raise or lower the signal. In a few lines:
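MMP1 signal, measured by ELISA after a 24 h chemical exposure of human primary bronchial epithelial cells, is analysed with bidirectional fitting using DMSO as negative control.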

Test [4] is described as follows: BSK_3C_Vis: BioMAP Diversity Plus: 3C Assay for Morphology Visualization (AID 2283025).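 Also: fitted both ways so gain or loss versus DMSO counts.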 The settings on record: primary human endothelial cells (HUVEC). In outline:
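Morphology read by light microscopy serves as a background control for the multiplexed 3C assay in human umbilical vein endothelial cells, taken 24 h after dosing, with DMSO as the negative control and bidirectional curve fitting.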

Read-out in test [5]: Pselectin, SELP (gene 6403)
The test is described as follows: BSK_4H_Pselectin: BioMAP Diversity Plus: 4H Assay for Pselectin Biomarker Activity (AID 2283026). Conditions: primary human endothelial cells (HUVEC); actives raise or lower the signal. In outline: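 Endothelial primary cells (human umbilical vein) are dosed, incubated 24 h, and assayed for surface P-selectin by ELISA; responses in either direction are fitted relative to the DMSO negative control.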

Test [6] in a line: BSK_4H_SRB: Viability Assessment in the BioMAP Diversity Plus: 4H Assay (AID 2283027).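 Also: cells exposed to compound for 24 h before staining.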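 As to AC50: curves fitted both ways versus DMSO so AC50 may be loss or gain.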 The settings on record: primary human endothelial cells (HUVEC). In a few lines:
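Cytotoxicity read-out in primary human endothelial cells: after 24 h compound exposure, cells were TCA-fixed (10%), stained with 0.1% SRB and absorbance taken at 560 nm. Values fitted in both directions relative to DMSO.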

A short description of test [7]: BSK_BE3C_SRB: Viability Assessment in the BioMAP Diversity Plus: BE3C Assay (AID 2283028).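 As to AC50: fitted both ways so AC50 may mark signal gain or loss versus DMSO.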 Conditions: primary human bronchial epithelial cells. In outline: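 Human bronchial epithelial primary cells in confluent culture, 24 h after chemical dosing; total protein by 0.1% SRB staining after 10% TCA fixation, read at 560 nm. Bidirectional fitting versus DMSO baseline.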

Read-out in test [8]: Thrombomodulin, THBD (gene 7056)
The test is described as follows: BSK_3C_Thrombomodulin: BioMAP Diversity Plus: 3C Assay for Thrombomodulin Biomarker Activity (AID 2283029). Conditions: primary human endothelial cells (HUVEC); actives raise or lower the signal. In outline: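 Endothelial cells from umbilical vein are dosed with test chemical and incubated 24 h. Thrombomodulin is then quantified by ELISA, with DMSO serving as negative control and activity baseline.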

Read-out in test [9]: Urokinase-type plasminogen activator receptor (uPAR), PLAUR (gene 5329)
The test is described as follows: BSK_4H_uPAR: BioMAP Diversity Plus: 4H Assay for Urokinase-type plasminogen activator receptor (uPAR) Biomarker Activity (AID 2283030). Conditions: primary human endothelial cells (HUVEC); actives raise or lower the signal. In a few lines:
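Human umbilical vein endothelial cells in the 4H system, 24 h after chemical dosing. Cell-surface uPAR measured by ELISA, fitted in both directions versus DMSO; cytotoxicity checked by SRB total protein in parallel cultures.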

Read-out in test [10]: Vascular endothelial growth factor receptor 2 (Homo sapiens) (UniProt P35968)
The test is described as follows: BSK_4H_VEGFRII: BioMAP Diversity Plus: 4H Assay for Vascular endothelial growth factor receptor 2 (VEGFR2) Biomarker Activity (AID 2283031).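 As to AC50: cell-surface VEGFR2 protein level quantified by ELISA.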 Conditions: primary human endothelial cells (HUVEC); actives raise or lower the signal. In outline: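 Primary human umbilical vein endothelial cells (4H system), 24 h exposure; cell-surface VEGFR2 measured by ELISA. Bidirectional fitting versus DMSO; cytotoxicity checked in parallel by SRB total-protein staining.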

For 19 compounds, outcome and AC50 results are on record in PubChem BioAssay (EPA / NIEHS).

As usually defined, the AC50 is the concentration at which the activity in the assay is half-maximal.

Records with an inconclusive call do not appear. Active and inactive are the calls of the source. The calls were made as follows, unless noted: active = hit-call score of the fitted dose curve at least 0.9, where 1 is the maximum; inactive = score below 0.9.

Chain of human Vitamin D Receptor (VDR), VDR (gene 7421) (P11473 whole entry, looked up, the tested form may be a part): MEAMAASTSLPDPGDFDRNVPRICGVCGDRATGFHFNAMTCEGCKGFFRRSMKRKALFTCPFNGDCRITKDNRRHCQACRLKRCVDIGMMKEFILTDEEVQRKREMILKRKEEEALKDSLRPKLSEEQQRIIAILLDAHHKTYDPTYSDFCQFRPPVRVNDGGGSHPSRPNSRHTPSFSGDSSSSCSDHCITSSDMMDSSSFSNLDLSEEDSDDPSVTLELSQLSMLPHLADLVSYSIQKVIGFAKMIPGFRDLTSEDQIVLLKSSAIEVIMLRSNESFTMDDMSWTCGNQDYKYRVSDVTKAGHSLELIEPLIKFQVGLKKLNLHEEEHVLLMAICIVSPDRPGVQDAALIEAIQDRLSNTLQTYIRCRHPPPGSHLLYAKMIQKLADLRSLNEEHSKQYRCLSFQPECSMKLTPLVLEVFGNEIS

Consider `Cc1occc1C(=O)Nc1ccc(C(=O)N2CCC(F)(F)/C(=C\C(=O)N3CCC(N4CCCCC4)CC3)c3ccccc32)cc1`, for which the call in test [1], in [3], in [4], in test [5], in test [6] and in test [7] was inactive. Besides, the result in [8], in test [9] and in test [10] was inactive. Further, in test [2], the concentration at half-maximal activity (AC50) is 11.5 µM (active).

Consider `Oc1ccccc1`, for which the outcome in test [2], in test [3], in test [4], in test [5], in test [6] and in [7] was inactive. Further, the outcome in test [8], in [9] and in test [10] was inactive.

In the case of `O=C=NCCCCCCN=C=O`, the result in test [2], in test [3], in test [4], in test [5], in [6] and in test [7] was inactive. In addition, the result in test [8] and in [9] was inactive.

Turning to `Clc1cc(Cl)c2c(c1)N=C1CCCCCN1C2`, the outcome in test [2], in test [3], in test [4], in test [5], in test [6] and in test [7] was inactive. Moreover, the outcome in test [8], in test [9] and in [10] was inactive.

On to `CCOC(=O)O[C@H](C)OC(=O)c1ccc2c(c1)cc(C(=O)NC1CCN(C(C)C)CC1)n2Cc1cc(-c2ccc(Cl)s2)on1`, for which the concentration at half-maximal activity (AC50) is 5.03 µM (active) in test [2]; 13.2 µM (active) in test [3]; 5.3 µM (active) in [4]; 6.95 µM (active) in test [5]; 5.07 µM (active) in test [6]; 6.07 µM (active) in test [7]. Further, the AC50 in [9] was 7.66 µM (active). Also, the result in [8] was inactive.

With `CC[C@@H]1C[C@H](N(Cc2cc(C(F)(F)F)cc(C(F)(F)F)c2)C(C)=O)c2cc(C(F)(F)F)ccc2N1C(=O)OC(C)C`, the result in [1], in [2], in test [3], in test [4], in test [5] and in [6] was inactive. Also, the result in test [7], in test [8], in test [9] and in test [10] was inactive.

As to `c1ccc2n[nH]nc2c1`, the outcome in test [2], in test [3], in test [4], in [5], in test [6] and in test [7] was inactive. For the same compound, the outcome in test [8] and in [9] was inactive.

Consider `COCC(C)OCC(C)OCC(C)O` (configuration not stated), for which the outcome in test [2], in test [3], in test [4], in test [5], in [6] and in test [7] was inactive. The outcome in test [8], in test [9] and in test [10] was inactive.

Consider `Cc1ncc(CO)c(CO)c1O`, for which the compound was classed as inactive in test [1], in test [2], in [3], in test [4], in [5] and in test [6]. Moreover, the result in [7], in test [8], in test [9] and in [10] was inactive.

Turning to `O=c1ccc2ccccc2o1`, the result in test [2], in test [3], in test [4], in test [5], in test [6] and in test [7] was inactive. The outcome in [8] and in [9] was inactive.

As to `O=C(Nc1ccc(Cl)cc1)Nc1ccc(Cl)c(Cl)c1`, the AC50 in [2] is 2.66 µM (active); in test [5] it was 2.6 µM (active); in [6] it was 2.02 µM (active); in test [9], 1.92 µM (active). The result in test [3], in test [4], in [7] and in test [8] was inactive.

Take `CCCCCCCCCCCC[N+](C)(C)C`: the result in test [1] and in test [10] was inactive. For the same compound, the AC50 is 18 µM (active) in test [3]; 20 µM (active) in test [5]; 26.9 µM (active) in test [6]; 32 µM (active) in [7]; 5.28 µM (active) in test [8]; 29.8 µM (active) in test [9].

As to `O=C(O)c1ccccc1-n1cc(C(=O)O)c(=O)c2cc(Nc3c(F)cc(F)cc3Cl)c(Cl)cc21`, the outcome in test [2], in [3], in test [4], in [5], in [6] and in [7] was inactive. Moreover, the result in test [8], in test [9] and in test [10] was inactive.

For the compound `O=c1[nH]sc2ccccc12`, the compound was called inactive in test [1] and in test [10]. Besides, the AC50 in test [2] was 13.8 µM (active); in [3] it was 26 µM (active); in test [4], 5.31 µM (active); in test [5], 5.54 µM (active); in [6] it was 20 µM (active); in [7], 37.1 µM (active). Further, the concentration at half-maximal activity (AC50) in [8] is 5.42 µM (active); in [9], 20 µM (active).

For the compound `CCCCCCCCCCCCO`, the AC50 was 31.2 µM (active) in test [2]; 38.4 µM (active) in [4]; 34.2 µM (active) in test [5]; 31.1 µM (active) in test [6]; 31.9 µM (active) in test [7]; 30.9 µM (active) in test [9]. In addition, the AC50 in test [10] is 34 µM (active). Moreover, the result in test [3] and in test [8] was inactive.

For `CCCCOC(=O)c1ccc(O)cc1`, the call in test [1], in test [2], in test [3], in [4], in test [5] and in test [6] was inactive. Moreover, the result in test [7], in test [8], in test [9] and in test [10] was inactive.

For the compound `CCCCCCCCN(C)CCCCCCCC`, the compound was called inactive in test [1], in test [2], in test [3], in [4], in [5] and in [6]. The outcome in test [7], in test [8], in test [9] and in [10] was inactive.

`OC12N=C(c3ccccc3)SC1Cc1cc(Cl)ccc12` (configuration not stated): the call in test [1], in [4], in [5], in [6], in test [7] and in [8] was inactive. The result in test [9] and in test [10] was inactive. The half-maximal activity concentration (AC50) in test [2] is 28.1 µM (active); in test [3], 15.3 µM (active).

On to `CN(C)c1ccc(C(=C2C=CC(=[N+](C)C)C=C2)c2ccc(N(C)C)cc2)cc1`, for which the AC50 in test [2] is 4.93 µM (active); in test [3], 0.938 µM (active); in test [4] it was 16 µM (active); in test [5], 0.613 µM (active); in test [6], 8.49 µM (active); in test [7], 7.72 µM (active). For the same compound, the half-maximal activity concentration (AC50) was 3.97 µM (active) in [8], 1.42 µM (active) in test [9] and 0.148 µM (active) in [10].
